Common to all, as to assay: NCI-60 one-dose screen, 48 h (100 = growth as untreated, 0 = no growth, -100 = all killed)
Holding throughout (details): 10 µM unless noted

Experiment [1] has as its system SR leukemia.
Experiment [2] relates to RPMI-8226 leukemia.
Experiment [3] concerns OVCAR-8 ovarian.
The subject of experiment [4] is OVCAR-5 ovarian.
The test system of experiment [5] is OVCAR-4 ovarian.
Experiment [6] relates to SK-OV-3 ovarian.
The subject of experiment [7] is IGROV1 ovarian.
For experiment [8], the system named is OVCAR-3 ovarian.
Experiment [9] deals with HS 578T breast.
The subject of experiment [10] is NCI/ADR-RES ovarian.

This is part of a sample that, as a whole, favours compounds with a hit. Of some 83,000 tested, about 20% had one in any assay.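 How to read the values: 0–100, growth inhibition (40 = 60% inhibited); 0, no net growth; -100 to 0, cell death (-40 = 40% of starting cells died; -100 = all dead).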 A number with no mark means an inactive call. Activity calls are given as the source filed them. How the source made its calls: active means growth percent below 10; inactive means the rest.

Consider 13 compounds from PubChem BioAssay (NCI).

For `N#Cc1c(-c2cccs2)cc(-c2cccnc2)[nH]c1=O`, the growth was 95.9% in experiment [1]; 98.6% in experiment [2]; 97.9% in [3]; 96.9% in [4]; 118% in experiment [5]; 97.2% in experiment [6]. For the same compound, the growth in experiment [7] was 108%; in [8] it was 104%; in experiment [9] it was 102%; in [10] it was 103%.
As to `O=C1c2cccnc2C(=O)c2c1c(C(=O)NCCCN1CCCCC1)c1ccccn21`, the growth was -15.3% (active) in experiment [1]; -10.9% (active) in experiment [2]; -13.3% (active) in experiment [3]; -0.385% (active) in experiment [4]; -88% (active) in [5]; -15.7% (active) in experiment [6]. Besides, the growth in [7] was -43.4% (active); in experiment [8], -34.8% (active); in experiment [9], 36.3%; in experiment [10], -15.5% (active).
Turning to `COc1cc2c(c(OC)c1OC)-c1ccc(OC)c(=O)cc1[C@@H](NC(=O)CCl)CC2`, the growth in experiment [1] is 36.3%; in experiment [2], 20.3%; in [3], 8.53% (active); in experiment [4], 22.4%; in [5] it was 42.7%; in experiment [6] it was 15.5%. Besides, the growth was 14.1% in experiment [7], 8.93% (active) in [8], 63.4% in experiment [9] and -39.4% (active) in experiment [10].
As to `CNC(=O)c1cc(Oc2ccc3nc(NC(C)=O)sc3c2)ccn1`, the growth in experiment [1] was 85.4%; in experiment [2], 93.8%; in [3], 99.9%; in experiment [4] it was 103%; in experiment [5] it was 95.9%; in experiment [6] it was 107%. For the same compound, the growth was 104% in experiment [7], 105% in [8], 107% in [9] and 98.1% in experiment [10].
Regarding `Cc1ccccc1/C=C1\CN(C(=O)OC(C)(C)C)C/C(=C\c2ccccc2C)C1=O`, the growth in experiment [1] was 8.93% (active); in [2], -23.7% (active); in experiment [3] it was 17.1%; in experiment [4], 51.1%; in experiment [5], -2.97% (active); in [6], 74.9%. Moreover, the growth in [7] is 26%; in experiment [8], -30.9% (active); in [9], 31.2%; in experiment [10], 15.7%.
Consider `CN(C)c1ccc(Nc2cc(-c3cccc(OC(F)(F)F)c3)nc3ccc(N4CCCC4)cc23)cc1`, for which the growth was -14.6% (active) in experiment [1]; -33% (active) in [2]; -26.6% (active) in [3]; 100% in [4]; -73.8% (active) in [5]; 98.6% in experiment [6]. The growth in [7] is -17.9% (active); in [8], -49.7% (active); in [9] it was -1.71% (active); in experiment [10], -30.2% (active).
For `Cc1ccc(CNc2ccc(Cl)cc2NCc2ccc(C)c(O)c2)cc1O`, the growth in experiment [1] is -33% (active); in experiment [2] it was 16%; in experiment [3], 23.6%; in [4] it was 73.6%; in [5], 27.8%; in [6], 54.7%. Further, the growth in experiment [7] is 24.2%; in experiment [8], 10.9%; in experiment [9], 42.7%; in experiment [10], 15.4%.
Consider `CCN1C(=O)N(CC)C2C1NN=c1s/c(=C\c3cccc([N+](=O)[O-])c3)c(=O)n12` (stereo not given), for which the growth in experiment [1] is 12.7%; in experiment [2], 22.8%; in [3], 6.8% (active); in experiment [4] it was 33%; in experiment [5] it was 51.1%; in [6], 38.3%. Moreover, the growth is 22.6% in experiment [7], 1.4% (active) in experiment [8], 17.6% in experiment [9] and 9.2% (active) in [10].
Turning to `O=C(c1cc2ccccc2o1)c1nn(-c2ccccc2)/c(=N/N=Cc2cn(-c3ccccc3)nc2-c2cc3ccccc3oc2=O)s1`, the growth in [1] is 72.7%; in [2], 90.9%; in [3], 97.5%; in experiment [4], 105%; in experiment [5], 93.3%; in experiment [6], 127%. Also, the growth in [7] was 99.1%; in [8], 100%; in [9], 99.8%; in experiment [10], 96.5%.
With `O=[N+]([O-])/C(=C/C=C/c1ccccc1)c1ccccc1`, the growth in [1] was 26.5%; in experiment [2], 35.8%; in experiment [3], 77.6%; in experiment [4], 87.9%; in experiment [5], 77.2%; in [6], 97.1%. In addition, the growth is -4.26% (active) in [7], 1.93% (active) in [8], 56.8% in experiment [9] and 78.3% in experiment [10].
For `C=C(C)[C@@H]1CC[C@]2(C(=O)N3CCN(C)CC3)CC[C@]3(C)[C@H](CC[C@@H]4[C@@]5(C)CC(=C/c6ccncc6)/C(=N/O)C(C)(C)[C@@H]5CC[C@]43C)[C@@H]12`, the growth in experiment [1] is 3.4% (active); in experiment [2], 46.7%; in [3], 85.1%; in experiment [4] it was 86.7%; in [5] it was 69.2%; in experiment [6], 98.7%. Also, the growth in experiment [7] was 65.1%; in experiment [8], 75.2%; in experiment [9], 87.5%; in [10] it was 78.8%.
For `O=S(=O)(Nc1cc(Br)c(O)c2ccccc12)c1ccc(F)cc1`, the growth in experiment [1] was 11.6%; in experiment [2], 27.2%; in [3] it was 3.09% (active); in experiment [4], 113%; in [5], -97.5% (active); in experiment [6] it was 99.7%. Moreover, the growth was 81.4% in experiment [7], -0.424% (active) in experiment [8], 98.3% in experiment [9] and 4.65% (active) in experiment [10].
With `CCN(CC)CCCN1C(=O)c2c(c(C)c3c(oc4cc(O)ccc43)c2C)C1=O`, the growth in experiment [1] was 8.28% (active); in [2], -30% (active); in experiment [3], -39.4% (active); in experiment [4] it was -77.2% (active); in experiment [5], -50.2% (active); in experiment [6], 105%. Further, the growth is -74.5% (active) in experiment [7], 118% in experiment [8], 101% in experiment [9] and -40.4% (active) in experiment [10].
